In PubChem BioAssay (Tox21):
Where “and” joins values, the source holds several entries; their conditions need not be identical. Equal entries are not always repeated. Inconclusive results are not listed. Values without a mark were called inactive. Calls of active or inactive are those of the source. Calls follow the shape of the dose curve; as a rule, active = well fitted cell-killing curve with a large enough effect in the repeat runs; inconclusive = weak or mixed curves, or effect the other way; inactive = flat fitted curve, though single readings scatter.
% is scaled to controls: 0 for no effect and ±100 for the full control effect; potency is read from the fitted curve at half-maximal effect.

Experiment: cAMP Responsive Elements (CRE) small molecule antagonists, cell-based qHTS assay: qHTS cell viability counter screen (AID 2060913); also: nearly all actives have a fitted effect of over 40% in size
Conditions: CRE-bla HEK293T viability, CellTiter-Glo luminescence, 5 h; series mostly up to 92.4 µM; viability change, negative = cytotoxic: at the top concentration
Method in brief: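 CRE-bla HEK293T cells (2,000/well, 18 h) given compound plus NKH477 0.25 uM final for 3 h at 37C; viability counter-screen by CellTiter-Glo luminescence in same wells after 30 min.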
In the case of `CC(Cl)Cl`, the “viability change, negative = cytotoxic” value is reported as 1.77%.
For `CCCCOC(=O)c1ccccc1N`, the “viability change, negative = cytotoxic” value was -12.6%.
In the case of `CC(O)CN1CCN(CC(=O)[O-])CCN(CC(=O)[O-])CCN(CC(=O)[O-])CC1.[Gd+3]` (stereo not given), the “viability change, negative = cytotoxic” value is reported as -19.2% [at 42.5 µM].
With `O=[N+]([O-])c1cccc(CCl)c1` the “viability change, negative = cytotoxic” value was -9.58%.
For `COc1cccc(C(=O)CCN[C@@H](C)[C@H](O)c2ccccc2)c1`, the “viability change, negative = cytotoxic” value was -1.35% [at 42.5 µM].
With `C1CS1` the “viability change, negative = cytotoxic” value was -7.74%.
In the case of `CC(C)(c1ccccc1)c1ccc(O)c(C(C)(C)c2ccccc2)c1`, the Potency is reported as 42.9 µM (active) and 54.5 µM (active).
For `BrCCCCBr`, the “viability change, negative = cytotoxic” value was 1.97%.
For `CNC(=O)NC(O)C(Cl)(Cl)Cl` (stereo not given), the “viability change, negative = cytotoxic” value was -0.0939% [at 42.5 µM].
For `CC(=O)/C=C/c1ccccc1`, the Potency was “inactive”.
In the case of `O=[N+]([O-])c1c(Cl)c(Cl)c(Cl)c(Cl)c1Cl`, the Potency is reported as “inactive”.
In the case of `Clc1ccc(CSC(Cn2ccnc2)c2ccc(Cl)cc2Cl)cc1` (stereo not given), the “viability change, negative = cytotoxic” value is reported as -24.1% [at 42.5 µM].
In the case of `O=[N+]([O-])c1cccc2ccccc12`, the Potency is reported as “inactive”.
For `Cc1cc(Cl)ccc1OC(C)C(=O)O` (stereo not given), the Potency was “inactive”.
With `CCCC[n+]1cccc(C)c1` the Potency was “inactive”.
For `Nc1ccccc1Cl`, the “viability change, negative = cytotoxic” value was 1.41%.
With `Cc1cnc2c(C(=O)O)c(Cl)ccc2c1` the “viability change, negative = cytotoxic” value was -1.06%.
For `CNC(=O)Oc1cccc(N=CN(C)C)c1`, the “viability change, negative = cytotoxic” value was -1.38%.
In the case of `Nc1nc(N)nc(N)n1`, the “viability change, negative = cytotoxic” value is reported as 1.25%.
For `CCCC[N+]1(C)[C@@H]2CC(OC(=O)[C@H](CO)c3ccccc3)C[C@H]1[C@@H]1O[C@@H]12` (stereo not given in full), the “viability change, negative = cytotoxic” value was 1.99% [at 42.5 µM].
For `CCOP(=S)(Oc1ccc([N+](=O)[O-])cc1)c1ccccc1` (stereo not given), the “viability change, negative = cytotoxic” value was -12.3%.
In the case of `CCOP(=S)(OCC)Oc1cc(-c2ccccc2)on1`, the “viability change, negative = cytotoxic” value is reported as -9.96%.
In the case of `O=S(=O)(Cl)c1ccccc1`, the “viability change, negative = cytotoxic” value is reported as 0.933%.
In the case of `COC(=O)C(C)Oc1ccc(Oc2ccc(Cl)cc2Cl)cc1` (stereo not given), the “viability change, negative = cytotoxic” value is reported as -6.7%.
In the case of `Cc1cccc(N)c1N`, the Potency is reported as “inactive”.
With `Oc1ccc(C(c2ccc(O)cc2)(C(F)(F)F)C(F)(F)F)cc1` the “viability change, negative = cytotoxic” value was -2.87%.
With `CC(C)(C)C(=O)C(Cl)Cl` the “viability change, negative = cytotoxic” value was 1.59%.
In the case of `O=[N+]([O-])c1ccc2c3c(cccc13)CC2`, the “viability change, negative = cytotoxic” value is reported as 2.31%.
For `Cc1nnc(-c2ccccc2)c(=O)n1N`, the “viability change, negative = cytotoxic” value was 4.98%.
For `Nc1c(Br)cc(Br)c2c1C(=O)c1ccccc1C2=O`, the viability change, negative = cytotoxic was 10% [at 18.9 µM].
For `c1ccc2c(c1)sc1ccccc12`, the Potency was “inactive”.
With `NNC(=O)c1ccccc1` the “viability change, negative = cytotoxic” value was -3.74%.
In the case of `CN(C)c1nc(=O)n(C2CCCCC2)c(=O)n1C`, the Potency is reported as “inactive”.
In the case of `O=C(O)COc1nc(Cl)c(Cl)cc1Cl`, the “viability change, negative = cytotoxic” value is reported as -6.92%.
With `O=c1[nH]c(Cl)c(Cl)cc1Cl` the “viability change, negative = cytotoxic” value was -1.81%.
With `O=C(CBr)c1ccc(O)cc1` the “viability change, negative = cytotoxic” value was -2.46%.
In the case of `C1CN2CCN1CC2`, the Potency is reported as “inactive”.
With `CCC(=O)O[C@H]1CC[C@H]2[C@@H]3CCC4=CC(=O)CC[C@]4(C)[C@H]3CC[C@]12C` the “viability change, negative = cytotoxic” value was -8.08% [at 42.5 µM].
In the case of `COP(=S)(OC)Oc1cc(Cl)c(I)cc1Cl`, the “viability change, negative = cytotoxic” value is reported as -19.3%.
With `CC1CCC(=O)O1` (stereo not given) the “viability change, negative = cytotoxic” value was -0.612%.

Experiment: cAMP Responsive Elements (CRE) small molecule agonists, cell-based qHTS assay: qHTS cell viability counter screen (AID 2060914);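 also: viability read after 3 h of compound exposure; nearly all actives have a fitted effect of over 50% in size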
Conditions: CRE-bla HEK293T viability, CellTiter-Glo luminescence, 5 h; series mostly up to 92.4 µM; activity change, negative = cytotoxicity: at the top concentration
Method in brief: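 Cytotoxicity counter screen multiplexed with the CRE-bla reporter assay in HEK 293T cells: 3 h compound exposure at 37 °C, followed by CellTiter-Glo luminescence measured in the same wells.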
In the case of `CC(Cl)Cl`, the “activity change, negative = cytotoxicity” value is reported as 2.42%.
With `CCCCOC(=O)c1ccccc1N` the “activity change, negative = cytotoxicity” value was -20.4%.
For `CC(O)CN1CCN(CC(=O)[O-])CCN(CC(=O)[O-])CCN(CC(=O)[O-])CC1.[Gd+3]` (stereo not given), the “activity change, negative = cytotoxicity” value was -1.99% [at 42.5 µM].
In the case of `O=[N+]([O-])c1cccc(CCl)c1`, the “activity change, negative = cytotoxicity” value is reported as -3.07%.
For `COc1cccc(C(=O)CCN[C@@H](C)[C@H](O)c2ccccc2)c1`, the “activity change, negative = cytotoxicity” value was 8.03% [at 42.5 µM].
With `C1CS1` the “activity change, negative = cytotoxicity” value was -20.1%.
In the case of `CC(C)(c1ccccc1)c1ccc(O)c(C(C)(C)c2ccccc2)c1`, the Potency is reported as 60.6 µM (active) and 61.1 µM (active).
For `BrCCCCBr`, the “activity change, negative = cytotoxicity” value was -6.17%.
In the case of `CNC(=O)NC(O)C(Cl)(Cl)Cl` (stereo not given), the “activity change, negative = cytotoxicity” value is reported as 11.7% [at 42.5 µM].
In the case of `CC(=O)/C=C/c1ccccc1`, the Potency is reported as “inactive”.
In the case of `O=[N+]([O-])c1c(Cl)c(Cl)c(Cl)c(Cl)c1Cl`, the Potency is reported as “inactive”.
For `Clc1ccc(CSC(Cn2ccnc2)c2ccc(Cl)cc2Cl)cc1` (stereo not given), the “activity change, negative = cytotoxicity” value was -17.9% [at 42.5 µM].
With `O=[N+]([O-])c1cccc2ccccc12` the Potency was “inactive”.
For `Cc1cc(Cl)ccc1OC(C)C(=O)O` (stereo not given), the Potency was “inactive”.
With `CCCC[n+]1cccc(C)c1` the Potency was “inactive”.
With `Nc1ccccc1Cl` the “activity change, negative = cytotoxicity” value was -11.7%.
For `Cc1cnc2c(C(=O)O)c(Cl)ccc2c1`, the “activity change, negative = cytotoxicity” value was 3.99%.
In the case of `CNC(=O)Oc1cccc(N=CN(C)C)c1`, the “activity change, negative = cytotoxicity” value is reported as 1.13%.
In the case of `Nc1nc(N)nc(N)n1`, the “activity change, negative = cytotoxicity” value is reported as 0.555%.
For `CCCC[N+]1(C)[C@@H]2CC(OC(=O)[C@H](CO)c3ccccc3)C[C@H]1[C@@H]1O[C@@H]12` (stereo not given in full), the “activity change, negative = cytotoxicity” value was -0.662% [at 42.5 µM].
In the case of `CCOP(=S)(Oc1ccc([N+](=O)[O-])cc1)c1ccccc1` (stereo not given), the “activity change, negative = cytotoxicity” value is reported as -12.1%.
With `CCOP(=S)(OCC)Oc1cc(-c2ccccc2)on1` the “activity change, negative = cytotoxicity” value was -10.5%.
In the case of `O=S(=O)(Cl)c1ccccc1`, the “activity change, negative = cytotoxicity” value is reported as -1.11%.
With `COC(=O)C(C)Oc1ccc(Oc2ccc(Cl)cc2Cl)cc1` (stereo not given) the “activity change, negative = cytotoxicity” value was -2.78%.
With `Cc1cccc(N)c1N` the “activity change, negative = cytotoxicity” value was -18.9%.
For `Oc1ccc(C(c2ccc(O)cc2)(C(F)(F)F)C(F)(F)F)cc1`, the Potency was “inactive”.
For `CC(C)(C)C(=O)C(Cl)Cl`, the “activity change, negative = cytotoxicity” value was 1.21%.
With `O=[N+]([O-])c1ccc2c3c(cccc13)CC2` the “activity change, negative = cytotoxicity” value was -2.76%.
For `Cc1nnc(-c2ccccc2)c(=O)n1N`, the “activity change, negative = cytotoxicity” value was 1.53%.
For `Nc1c(Br)cc(Br)c2c1C(=O)c1ccccc1C2=O`, the activity change, negative = cytotoxicity was -19.1% [at 18.9 µM].
In the case of `c1ccc2c(c1)sc1ccccc12`, the Potency is reported as “inactive”.
For `NNC(=O)c1ccccc1`, the “activity change, negative = cytotoxicity” value was -11.9%.
In the case of `CN(C)c1nc(=O)n(C2CCCCC2)c(=O)n1C`, the Potency is reported as “inactive”.
In the case of `O=C(O)COc1nc(Cl)c(Cl)cc1Cl`, the “activity change, negative = cytotoxicity” value is reported as -22.8%.
With `O=c1[nH]c(Cl)c(Cl)cc1Cl` the “activity change, negative = cytotoxicity” value was -1.94%.
With `O=C(CBr)c1ccc(O)cc1` the “activity change, negative = cytotoxicity” value was 26.3%.
For `C1CN2CCN1CC2`, the Potency was “inactive”.
For `CCC(=O)O[C@H]1CC[C@H]2[C@@H]3CCC4=CC(=O)CC[C@]4(C)[C@H]3CC[C@]12C`, the “activity change, negative = cytotoxicity” value was -2.25% [at 42.5 µM].
With `COP(=S)(OC)Oc1cc(Cl)c(I)cc1Cl` the “activity change, negative = cytotoxicity” value was 0.379%.
In the case of `CC1CCC(=O)O1` (stereo not given), the “activity change, negative = cytotoxicity” value is reported as 9.93%.
